Laboratory results published in PubChem BioAssay AID1159580 (chemical genetic matrix, 2015).
Out of some 5,500 compounds screened, about 2,000 (36%) were called active. Roughly 18% stayed inconclusive and do not appear here. Cut-off read from the data, not from the text of the source: active = normalized growth mostly below about 0.91 (no sharp cut-off); inconclusive = no clear call, values can overlap the other calls; inactive = mostly above about 0.92. The list shows a part of the results.

Experiment: chemical genetic growth profiling, strain panel (AID 1159580);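 note: tested at 20 µM; growth read once vehicle control cultures reached saturation at 30 °C; 1 = growth at the plate median or of vehicle wells; lower values mean less growth of the strain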
Details: growth OD

Measured: normalized growth

CC(C)[C@]12O[C@H]1[C@@H]1O[C@@]13[C@@]1(C)CCC4=C(COC4=O)[C@@H]1C[C@@H]1O[C@@]13C2=O
inactive: S. cerevisiae deletion strains, locus YAL013W, strain DEP1, active compounds read low 1.01 | S. cerevisiae deletion strains, locus YBR021W, strain FUR4, active compounds read low 0.991 | S. cerevisiae deletion strains, locus YBR229C, strain ROT2, active compounds read low 1.01 | S. cerevisiae deletion strains, locus YCL029C, strain bik1, active compounds read low 0.998 | S. cerevisiae deletion strains, locus YDL035C, strain GPR1, active compounds read low 1.01 | S. cerevisiae deletion strains, locus YDL074C, strain BRE1, active compounds read low 1.03 | S. cerevisiae deletion strains, locus YDL101C, strain DUN1, active compounds read low 1.02 | S. cerevisiae deletion strains, locus YDL134C, strain PPH21, active compounds read low 1.01 | S. cerevisiae deletion strains, locus YDL185W, strain tfp1, active compounds read low 1 | S. cerevisiae deletion strains, locus YDL192W, strain arf1, active compounds read low 0.994 | S. cerevisiae deletion strains, locus YDR101C, strain arx1, active compounds read low 0.977 | S. cerevisiae deletion strains, locus YDR150W, strain NUM1, active compounds read low 1.02 | S. cerevisiae deletion strains, locus YDR162C, strain NBP2, active compounds read low 1.02 | S. cerevisiae deletion strains, locus YDR318W, strain mcm21, active compounds read low 0.979 | S. cerevisiae deletion strains, locus YDR388W, active compounds read low 0.996 | S. cerevisiae deletion strains, locus YDR502C, strain sam2, active compounds read low 1.01 | S. cerevisiae deletion strains, locus YEL061C, strain CIN8, active compounds read low 1.01 | S. cerevisiae deletion strains, locus YER110C, active compounds read low 0.987 | S. cerevisiae deletion strains, locus YER155C, strain BEM2, active compounds read low 1.02 | S. cerevisiae deletion strains, locus YER167W, strain BCK2, active compounds read low 1.01 | S. cerevisiae deletion strains, locus YGL078C, strain dbp3, active compounds read low 1.01 | S. cerevisiae deletion strains, locus YGL086W, strain mad1, active compounds read low 0.988 | S. cerevisiae deletion strains, locus YGL248W, strain PDE1, active compounds read low 1.01 | S. cerevisiae deletion strains, locus YGR078C, strain PAC10, active compounds read low 1.02 | S. cerevisiae deletion strains, locus YGR135W, strain pre9, active compounds read low 0.995 | S. cerevisiae deletion strains, locus YGR229C, strain SMI1, active compounds read low 1.01 | S. cerevisiae deletion strains, locus YGR252W, strain gcn5, active compounds read low 0.922 | S. cerevisiae deletion strains, locus YHR030C, strain SLT2, active compounds read low 1.01 | S. cerevisiae deletion strains, locus YHR079C, strain IRE1 (second series), active compounds read low 0.992 | S. cerevisiae deletion strains, locus YHR094C, strain hxt1, active compounds read low 0.991 | S. cerevisiae deletion strains, locus YHR129C, strain ARP1, active compounds read low 1.01 | S. cerevisiae deletion strains, locus YHR200W, strain rpn10, active compounds read low 0.997 | S. cerevisiae deletion strains, locus YIL066C, strain RNR3, active compounds read low 1 | S. cerevisiae deletion strains, locus YIL073C, strain SPO22, active compounds read low 0.958 | S. cerevisiae deletion strains, locus YIL125W, strain kgd1, active compounds read low 1.01 | S. cerevisiae deletion strains, locus YIR030C, strain dcg1, active compounds read low 0.998 | S. cerevisiae deletion strains, locus YJL095W, strain BCK1, active compounds read low 1 | S. cerevisiae deletion strains, locus YJL134W, strain LCB3, active compounds read low 1.01 | S. cerevisiae deletion strains, locus YJL168C, strain set2, active compounds read low 0.993 | S. cerevisiae deletion strains, locus YJL187C, strain SWE1 (second series), active compounds read low 1.02 | S. cerevisiae deletion strains, locus YJR043C, strain POL32, active compounds read low 0.987 | S. cerevisiae deletion strains, locus YJR075W, strain HOC1, active compounds read low 1.02 | S. cerevisiae deletion strains, locus YKL009W, strain mrt4, active compounds read low 0.994 | S. cerevisiae deletion strains, locus YKL068W, active compounds read low 0.994 | S. cerevisiae deletion strains, locus YKL085W, strain MDH1 (second series), active compounds read low 0.997 | S. cerevisiae deletion strains, locus YKL085W, strain MDH1, active compounds read low 0.997 | S. cerevisiae deletion strains, locus YKL190W, strain CNB1, active compounds read low 1.01 | S. cerevisiae deletion strains, locus YKR001C, strain vps1, active compounds read low 0.997 | S. cerevisiae deletion strains, locus YLR039C, strain RIC1, active compounds read low 1.01 | S. cerevisiae deletion strains, locus YLR058C, strain SHM2, active compounds read low 1.01 | S. cerevisiae deletion strains, locus YLR102C, strain apc9, active compounds read low 1 | S. cerevisiae deletion strains, locus YLR262C, strain YPT6, active compounds read low 0.979 | S. cerevisiae deletion strains, locus YLR268W, strain sec22, active compounds read low 0.984 | S. cerevisiae deletion strains, locus YLR330W, strain CHS5, active compounds read low 1.01 | S. cerevisiae deletion strains, locus YLR342W, strain FKS1 (second series), active compounds read low 0.978 | S. cerevisiae deletion strains, locus YLR371W, strain rom2, active compounds read low 1 | S. cerevisiae deletion strains, locus YLR418C, strain cdc73, active compounds read low 0.995 | S. cerevisiae deletion strains, locus YML016C, strain PPZ1, active compounds read low 1.01 | S. cerevisiae deletion strains, locus YML032C, strain rad52, active compounds read low 0.972 | S. cerevisiae deletion strains, locus YML124C, strain tub3, active compounds read low 0.996 | S. cerevisiae deletion strains, locus YMR078C, strain ctf18, active compounds read low 0.989 | S. cerevisiae deletion strains, locus YMR223W, strain ubp8, active compounds read low 0.976 | S. cerevisiae deletion strains, locus YMR263W, strain SAP30, active compounds read low 1.03 | S. cerevisiae deletion strains, locus YMR307W, strain GAS1, active compounds read low 1.04 | S. cerevisiae deletion strains, locus YNL067W, strain RPL9B, active compounds read low 1.02 | S. cerevisiae deletion strains, locus YNL128W, strain TEP1, active compounds read low 1.03 | S. cerevisiae deletion strains, locus YNL153C, strain GIM3, active compounds read low 1.03 | S. cerevisiae deletion strains, locus YNL233W, strain BNI4, active compounds read low 1.04 | S. cerevisiae deletion strains, locus YNL250W, strain rad50, active compounds read low 0.992 | S. cerevisiae deletion strains, locus YNL271C, strain bni1, active compounds read low 0.998 | S. cerevisiae deletion strains, locus YNL298W, strain CLA4, active compounds read low 1.01 | S. cerevisiae deletion strains, locus YNL307C, strain MCK1, active compounds read low 0.983 | S. cerevisiae deletion strains, locus YNL322C, strain KRE1, active compounds read low 1.01 | S. cerevisiae deletion strains, locus YNR052C, strain pop2, active compounds read low 0.978 | S. cerevisiae deletion strains, locus YOL006C, strain TOP1, active compounds read low 1.01 | S. cerevisiae deletion strains, locus YOL012C, strain htz1 0.999 | S. cerevisiae deletion strains, locus YOL147C, strain pex11, active compounds read low 0.996 | S. cerevisiae deletion strains, locus YOR061W, strain CKA2, active compounds read low 1.01 | S. cerevisiae deletion strains, locus YOR069W, strain VPS5, active compounds read low 1.01 | S. cerevisiae deletion strains, locus YOR136W, strain idh2, active compounds read low 0.99 | S. cerevisiae deletion strains, locus YOR144C, strain elg1, active compounds read low 0.997 | S. cerevisiae deletion strains, locus YOR184W, strain ser1, active compounds read low 0.966 | S. cerevisiae deletion strains, locus YOR316C, strain cot1, active compounds read low 0.997 | S. cerevisiae deletion strains, locus YPL055C, strain LGE1, active compounds read low 1.06 | S. cerevisiae deletion strains, locus YPL241C, strain CIN2, active compounds read low 1.01 | S. cerevisiae deletion strains, locus YPR119W, strain clb2, active compounds read low 0.999 | S. cerevisiae deletion strains, locus YPR141C, strain kar3, active compounds read low 0.987 | S. cerevisiae deletion strains, locus YPR163C, strain tif3, active compounds read low 1 | S. cerevisiae deletion strains, locus YPR167C, strain met16, active compounds read low 0.99 | S. cerevisiae deletion strains, strain wtn01, active compounds read low 1.02 | S. cerevisiae strains, strain wild type, active compounds read low 1.01
